Here are results for 25 molecules from PubChem BioAssay AID588819 (The Scripps Research Institute Molecular Screening Center, 2011).

SMILES strings stand for the structures. Out of some 360,000 compounds screened, about 320 (0.089%) were called active. The list comes from a sample in which actives are over-represented; it also holds similar structures and randomly drawn compounds. Unmarked numbers belong to inactive results. Rule as the data show it: active = activation above about 19% (passing the limit was not always enough); inactive = the rest.

For this assay, the target named is Muscarinic acetylcholine receptor M1 (Homo sapiens) (UniProt P11229). Nature of the assay: CHRM1 PAMs potentiating acetylcholine calcium signal – CHO-K1 cells, Fluo-8 calcium fluorescence, 1536-well, primary screen (AID 588819). The settings on record: CHO-K1 hM1, Fluo-8 calcium fluorescence, ACh EC20; at 3 µM; active compounds read high; 0% = ACh EC20, 100% = maximal ACh.
Sequence of Muscarinic acetylcholine receptor M1 (Homo sapiens) (P11229 whole entry, looked up): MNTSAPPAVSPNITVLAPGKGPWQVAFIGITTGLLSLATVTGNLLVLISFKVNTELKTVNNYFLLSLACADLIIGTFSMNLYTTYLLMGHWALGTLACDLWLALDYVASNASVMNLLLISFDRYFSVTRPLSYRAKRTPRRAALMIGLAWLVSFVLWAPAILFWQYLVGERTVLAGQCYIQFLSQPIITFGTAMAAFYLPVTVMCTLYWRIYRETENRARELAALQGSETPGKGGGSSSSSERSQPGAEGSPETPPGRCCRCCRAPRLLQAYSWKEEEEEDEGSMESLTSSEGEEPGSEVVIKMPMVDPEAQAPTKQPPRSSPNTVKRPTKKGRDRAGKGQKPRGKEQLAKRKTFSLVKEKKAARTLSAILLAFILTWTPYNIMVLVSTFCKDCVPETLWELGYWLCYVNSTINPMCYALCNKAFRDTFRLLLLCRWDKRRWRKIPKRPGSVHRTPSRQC
With `COc1ccc(C(=O)Nc2ccccc2C(=O)NCc2ccco2)cc1`, the activation is 30.1% (active).

As for `CSc1ccc(CNCCN2CCOCC2)cc1`, the activation was -5.22%.

For the molecule `O=C(O)Cc1csc(NC(=O)CSc2nnnn2-c2ccc(O)cc2)n1`, the activation is 11.2%.

`O=C(NCC(O)c1nc2ccccc2[nH]1)c1ccc(Br)cc1` (stereo not given): the activation was -1%.

On to `CC(C)(C)NC(=O)Cn1c(SCC(=O)Nc2nccs2)nc2ccccc21`, for which the activation was 2.24%.

Regarding `CC(C)N1CCC(N2CCN(Cc3cccnc3)CC2CCO)CC1` (stereo not given), the activation was 7.42%.

For the molecule `O=c1[nH]c(CN2CCN(S(=O)(=O)c3ccc4c(c3)OCCO4)CC2)nc2sc3c(c12)CCCC3`, the activation was 12.9%.

On to `CN(C)/C=C/c1c(C#N)c(=O)ncn1Cc1ccccc1`, for which the activation is -0.11%.

For `CCn1c(-c2cccnc2Cl)nc2cc(C)c(C)cc21`, the activation was 2.37%.

For `Cc1ccc(CN2CCN(c3ccccc3Cl)CC2)o1`, the activation is 5.74%.

With `COc1ccc(N2CCC(CNC(=S)Nc3c(C)cccc3C)C2)cc1` (stereo not given), the activation was -4.84%.

As for `CCOC(=O)c1cc2occc2n1CC(=O)N1CCN(C(=O)c2ccco2)CC1`, the activation is 0.31%.

As to `Cc1ccc(NC(=O)CSc2nn3c(=O)c(C)nnc3s2)cc1Cl`, the activation is 10.6%.

With `COc1ccc(NS(=O)(=O)c2ccc(NC(=O)c3ccc(N(C)S(C)(=O)=O)cc3)cc2)cc1`, the activation was 8.88%.

In the case of `Cc1ccnc2nc(C(=O)Nc3nnc(-c4ccccc4)o3)nn12`, the activation is 3.22%.

As for `O=C(CSc1ccccc1)Nc1nnc(/C=C/c2ccccc2)s1`, the activation was 32.8% (active).

As to `O=C(C1CCN(C2CCN(Cc3ccc4cc(F)ccc4n3)CC2)CC1)N1CCCC1`, the activation was 8.71%.

As for `Cc1ccc(S(=O)(=O)N2C3C=CC(C3)C2C(=O)O)cc1` (stereo not given), the activation is 1.95%.

With `Cc1ccc(CSCC(=O)N(C)CC(=O)Nc2cccc(F)c2)cc1`, the activation was 11.3%.

As to `OC(c1nc2ccc(F)cc2[nH]1)C(O)c1nc2ccc(F)cc2[nH]1` (stereo not given), the activation is 3.09%.

In the case of `O=C(c1ccco1)N1CCN(C(=O)C2CC(c3ccc(Cl)c(Cl)c3)=NO2)CC1` (stereo not given), the activation is 1.62%.

With `Cc1nn(Cc2ccccc2)c(C)c1C(=O)NCCCN1CCCC1=O`, the activation is 3.09%.

`O=S(=O)(Nc1ccccc1)c1ccc(NS(=O)(=O)c2cccs2)cc1`: the activation is 11.7%.

In the case of `Cc1cccc(C)c1NC(=O)C1(N(C(=O)c2ccccn2)c2ccc(O)cc2)CCCCC1`, the activation is -1.06%.

As for `Cc1ccc(S(=O)(=O)N(CCc2ccccc2)c2ccc3c(c2)C2CC3CCN2C(=O)OCc2ccccc2)cc1` (stereo not given), the activation was 10.4%.
